# Laboratory results reported in the supplement of paper PMC3545927.
# The other results are listed elsewhere or left out. No count for the full screen is at hand.
# Molecular target: furin, P09958
# Test: furin cleavage Z-score vs untreated control; higher = more cleavage, active = 3.5 or more, inactive = 1 or less, 8 variable residues between constant flanks
# Summary of the method: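 Cleavage by purified furin was measured on 8-mer peptides fused to a cDNA oligonucleotide and held on magnetic beads by their N-terminus. Reactions (0.01 ml, 1:10 enzyme:substrate) ran 7.5, 15 or 30 min in 50 mM HEPES pH 7.5 with CaCl2 and NaCl. Released DNA was adapter-tagged by PCR and sequenced, with read counts giving abundance. Log counts versus furin-free reactions were lowess-adjusted and scaled by median absolute deviation to give the cleavage Z-score.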
# Chain of furin, P09958 (P09958 whole entry): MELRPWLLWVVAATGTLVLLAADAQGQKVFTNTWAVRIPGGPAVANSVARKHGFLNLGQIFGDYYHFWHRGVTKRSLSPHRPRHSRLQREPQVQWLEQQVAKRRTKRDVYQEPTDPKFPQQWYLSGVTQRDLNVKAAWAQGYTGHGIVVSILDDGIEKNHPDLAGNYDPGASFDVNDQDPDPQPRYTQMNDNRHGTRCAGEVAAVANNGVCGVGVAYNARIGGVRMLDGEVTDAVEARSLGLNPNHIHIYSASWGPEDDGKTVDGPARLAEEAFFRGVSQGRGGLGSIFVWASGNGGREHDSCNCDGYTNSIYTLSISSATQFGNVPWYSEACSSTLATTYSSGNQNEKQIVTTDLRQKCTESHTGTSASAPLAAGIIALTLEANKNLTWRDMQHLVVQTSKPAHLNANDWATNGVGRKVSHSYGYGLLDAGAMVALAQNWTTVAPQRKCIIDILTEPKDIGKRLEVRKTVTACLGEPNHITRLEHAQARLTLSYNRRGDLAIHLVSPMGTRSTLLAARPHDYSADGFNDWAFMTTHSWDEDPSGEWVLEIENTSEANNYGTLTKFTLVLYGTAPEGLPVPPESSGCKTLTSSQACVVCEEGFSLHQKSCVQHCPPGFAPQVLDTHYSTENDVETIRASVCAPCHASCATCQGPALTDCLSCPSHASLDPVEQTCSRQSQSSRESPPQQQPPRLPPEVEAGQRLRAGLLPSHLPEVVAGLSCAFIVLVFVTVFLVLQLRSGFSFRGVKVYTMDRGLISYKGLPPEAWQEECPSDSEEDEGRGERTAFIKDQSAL
Sequence,furin cleavage Z-score (7.5 min),furin cleavage Z-score (15 min),furin cleavage Z-score (30 min)
CAFGYGAKDVAGNASASA [HC1421],0.651 (inactive),1.8,1.24
CAAYQVRNSTAGNASASA [HC256],-0.996 (inactive),-1.12 (inactive),-0.888 (inactive)
CAEDLVNLLPAGNASASA [HC1099],0.711 (inactive),1.96,0.196 (inactive)
CAEAVVCCSMAGNASASA [HC2123],-0.484 (inactive),0.759 (inactive),0.473 (inactive)
CARHKRWHFIAGNASASA [FS-1824],2.19,2.25,4.89 (active)
CARHYRNVFHAGNASASA [FS-2557],1.27,2.18,5.01 (active)
CARHKRIPPEAGNASASA [FS-3254],0.983 (inactive),0.356 (inactive),0.464 (inactive)
CARHGRDLYRAGNASASA [FS-2675],1.82,4.66 (active),6.11 (active)
CARHKRVHSGAGNASASA [FS-1895],-1.2 (inactive),-0.376 (inactive),-0.241 (inactive)
CARHKRVGTLAGNASASA [FS-2143],0.0898 (inactive),0.0513 (inactive),2.38
CARHKRTIPMAGNASASA [FS-2023],6.33 (active),8.53 (active),8.43 (active)
CARHYRWALGAGNASASA [FS-1719],-0.124 (inactive),3.28,3.44
CARHQRTENIAGNASASA [FS-2942],-1.07 (inactive),-2.42 (inactive),-0.236 (inactive)
CARHYRSNSPAGNASASA [FS-2027],1.06,-1.02 (inactive),-0.217 (inactive)
CAMEECEQHLAGNASASA [HC33],-0.264 (inactive),1.94,0.732 (inactive)
CAEDVTSTWVAGNASASA [HC2171],0.61 (inactive),-0.472 (inactive),0.123 (inactive)
CAEHEVPCHRAGNASASA [HC2455],0.493 (inactive),1.57,2.02
CARRARVTDAAGNASASA [FS-2513],0.594 (inactive),0.414 (inactive),0.64 (inactive)
CARRARGADAAGNASASA [FS-2512],2.72,3.57 (active),4.42 (active)
CARRKKALEIAGNASASA [FS-2593],0.898 (inactive),1.66,1.58
CAVAIKSLTEAGNASASA [HC1496],0.199 (inactive),0.138 (inactive),0.903 (inactive)
CARRKKSGRGAGNASASA [FS-2777],0.0968 (inactive),0.171 (inactive),1.92
CARRKKSAPAAGNASASA [FS-2514],4.51 (active),6.24 (active),5.54 (active)
CARRKKSLSEAGNASASA [FS-3050],4.99 (active),7.01 (active),7.62 (active)
CARRARSAPAAGNASASA [FS-2368],10.3 (active),10.4 (active),8.53 (active)
CAVTSPLTTSAGNASASA [HC1059],-0.539 (inactive),-0.0107 (inactive),-0.218 (inactive)

Sequence,furin cleavage Z-score (7.5 min),furin cleavage Z-score (15 min),furin cleavage Z-score (30 min)
CAEVVTSTEVAGNASASA [HC2232],-0.0344 (inactive),0.123 (inactive),-0.271 (inactive)
CALPCSFTTLAGNASASA [HC498],0.311 (inactive),0.0716 (inactive),0.261 (inactive)
CAETTTPCSGAGNASASA [HC1978],0.473 (inactive),0.124 (inactive),-0.446 (inactive)
CAGHRMAWDMAGNASASA [HC318],-0.464 (inactive),-0.574 (inactive),-0.169 (inactive)
CATGLTHIDAAGNASASA [HC942],-0.972 (inactive),-0.954 (inactive),0.105 (inactive)
CAERPCHRPSAGNASASA [HC2333],1.21,-1.94 (inactive),1.34
CAWICEVLSDAGNASASA [HC1152],0.155 (inactive),0.346 (inactive),0.769 (inactive)
CARRHIDLLVAGNASASA [HC290],1.11,0.566 (inactive),1.2
CAEVFTSTWVAGNASASA [HC2187],0.575 (inactive),-0.109 (inactive),-0.829 (inactive)
CAYIERSPRSAGNASASA [FS-520],1.05,2.95,3.61 (active)
CADKSRSPRSAGNASASA [FS-409],6.8 (active),6.47 (active),6.46 (active)
CAGSQLPCEPAGNASASA [HC1239],-0.324 (inactive),-2.36 (inactive),0.573 (inactive)
CANWAVRTKLAGNASASA [HC1634],1.9,0.613 (inactive),-0.705 (inactive)
CAREKRRSADAGNASASA [FS-2915],2.47,1.11,0.11 (inactive)
CAREKRSNSQAGNASASA [FS-2008],6.55 (active),8.6 (active),7.52 (active)
CAREKRSISDAGNASASA [FS-1889],9.34 (active),11.3 (active),8.9 (active)
CAREKRAKIKAGNASASA [FS-2207],-1.38 (inactive),0.0659 (inactive),0.59 (inactive)
CAREARVVSDAGNASASA [FS-2908],-1.38 (inactive),-0.98 (inactive),-0.486 (inactive)
CAQHLPYIEQAGNASASA [HC1017],-0.597 (inactive),-0.486 (inactive),-0.755 (inactive)
CARAPRSSSQAGNASASA [FS-3147],1.17,1.52,0.934 (inactive)
CAREKRAAEQAGNASASA [FS-1850],7.93 (active),9.37 (active),8.96 (active)
CAREKKSNSPAGNASASA [FS-2006],-0.648 (inactive),-0.595 (inactive),-1.15 (inactive)
CAREKRGGETAGNASASA [FS-2134],-0.448 (inactive),0.845 (inactive),1.95
CARFARMIEQAGNASASA [FS-2257],1.16,3.39,3.53 (active)
CARERRGREQAGNASASA [FS-1697],0.641 (inactive),1.84,1.15
